Measurements: PubChem BioAssay AID492998 (Southern Research Specialized Biocontainment Screening …, 2010)
Screen size: about 2,300 compounds; about 550 (24%) were called active. How the calls were made is not given here. Only a sample is shown. Results with a measured potency or affinity are listed apart.

Experiment: Vero E6 cell cytotoxicity, dose response, cytotoxicity control for non-replicating M. tuberculosis project, secondary assay (AID 492998)
Details: series mostly up to 20 µM
For `O=C1CCCC(O)=C1C=Nc1ccc2c(c1)oc1ccccc12`, the outcome was “inactive”.
In the case of `CCCCCCOc1ccc(C(=O)O)cc1C#N`, the outcome is reported as “inactive”.
For `CCC(=O)c1ccc(OC(=O)c2ccc(Br)o2)cc1`, the outcome was “inactive”.
For `Cc1cccc2nc(CSc3nc4cc([N+](=O)[O-])ccc4s3)cn12`, the outcome was “inactive”.
In the case of `Cc1nc2scc(-c3ccccc3)c2c(=O)o1`, the outcome is reported as “inactive”.
In the case of `C=CCn1c(C)cc(C2=NNC(=NCc3ccccc3)SC2)c1C`, the outcome is reported as “inactive”.
With `Cc1ccc2c(c1)c1c3n2CCN=C3CCC1` the outcome was “inactive”.
With `CCNC(=O)COC(=O)c1ccc(-c2nc3ccccc3s2)s1` the outcome was “inactive”.
For `Cc1ccc(/C=N/NC(=O)c2ccncc2)o1`, the outcome was “inactive”.
In the case of `O=C(N/N=C/c1cccc2nccnc12)c1ccncc1`, the outcome is reported as “inactive”.
For `Cc1ccsc1/C=N/NC(=O)c1ccncc1`, the outcome was “inactive”.
For `O=C(N/N=C/c1ccc[nH]1)c1ccncc1`, the outcome was “inactive”.
With `Clc1ccccc1CSc1nnc([C@@H]2CCCN2)o1` the outcome was “inactive”.
For `Cc1cccc(Cc2cnc(NC(=O)C3=NCCN3)s2)c1`, the outcome was “inactive”.
For `C=C[C@]1(C)C=C2CCC3[C@](C)(CCC[C@@]3(C)C(=O)O)C2CC1` (some centres not stated), the outcome was “inactive”.
For `S=C1NC2(CCCC2)N=C1c1ccccc1`, the outcome was “inactive”.
With `Cc1ccc(C)c(NC(=O)COC(=O)c2cc3ccccc3oc2=O)c1` the outcome was “inactive”.
For `CN1CCC(O)(c2ccccc2)C(C(=O)c2ccccc2)C1` (configuration not stated), the outcome was “inactive”.
For `Cc1cccc(N2CCN(C(=O)Cn3sc4nc(C)cc(C)c4c3=O)CC2C)c1` (configuration not stated), the outcome was “inactive”.
In the case of `CCCOC(=O)NC1CCS(=O)(=O)C1` (configuration not stated), the outcome is reported as “inactive”.
For `CC(C)(C)c1csc(NC(=O)c2ccccc2O)n1`, the outcome was “inactive”.
With `O=C(Nc1ncccn1)c1ccc([N+](=O)[O-])o1` the outcome was “inactive”.
In the case of `O=C(Nc1nccs1)c1ccc(COc2ccc(Cl)cc2)o1`, the outcome is reported as “inactive”.
In the case of `O=C(CN1CCN(c2ccc([N+](=O)[O-])cc2)CC1)Nc1ccccn1`, the outcome is reported as “inactive”.
For `Cc1csc(NC(=O)c2cc([N+](=O)[O-])cc([N+](=O)[O-])c2)n1`, the outcome was “inactive”.
For `O=C(Nc1nnc(COc2ccc(Cl)cc2)s1)c1ccco1`, the outcome was “inactive”.
With `Fc1cccc2sc(N3CCCC3)nc12` the outcome was “inactive”.
In the case of `O=C(CCC1CCCC1)NCc1ccccn1`, the outcome is reported as “inactive”.
In the case of `CCN(CC)S(=O)(=O)c1ccc(C(=O)OCn2nnc3ccccc3c2=O)cc1`, the outcome is reported as “inactive”.
With `Nc1ccc(Br)c2cccnc12` the outcome was “inactive”.
For `CCN(CC)c1ccc(-c2sc(Nc3ccccc3)n[n+]2-c2ccc(F)cc2)cc1`, the outcome was “inactive”.
In the case of `Cc1cc(C(=O)N/N=C/c2cccc(Cl)c2Cl)no1`, the outcome is reported as “inactive”.
In the case of `CSc1ccc(NC(=O)Nc2cccn(Cc3ccccc3)c2=O)cc1`, the outcome is reported as “inactive”.
In the case of `CCN(CC)c1ccc(NC2CC(=O)N(CCc3ccc(OC)cc3)C2=O)cc1` (configuration not stated), the outcome is reported as “inactive”.
For `CN1C(c2ccccc2)CC(=NO)CC1c1ccccc1` (configuration not stated), the outcome was “inactive”.
In the case of `O=C(COc1ccccc1)Nc1nnc(-c2ccc3c(c2)CCCC3)o1`, the outcome is reported as “inactive”.
With `COc1ccc(-c2nnc(SCC(C)C)o2)cc1` the outcome was “inactive”.
For `COc1ccc(-c2nnc(NC(=O)C3=COCCO3)o2)cc1`, the outcome was “inactive”.
With `O=C(CNC(=O)c1ccc(Br)cc1)c1ccc(Br)cc1` the outcome was “inactive”.
With `COC(=O)COc1ccc(-c2ccc(F)cc2)cc1C=O` the outcome was “inactive”.
In the case of `CC(=O)Nc1ccc(OC(=O)c2ccc(Br)c([N+](=O)[O-])c2)cc1`, the outcome is reported as “inactive”.
With `CC(C)C1O/C(=N/C(=O)Nc2ccc(Cl)c(Cl)c2)NC1=O` (configuration not stated) the outcome was “inactive”.
With `COc1n[nH]c(C(=O)Nc2cc(F)ccc2C)c1[N+](=O)[O-]` the outcome was “inactive”.
For `CC(C)(C)NC(=O)COC(=O)c1snc(C(=O)NC2CCCCC2)c1N`, the outcome was “inactive”.
In the case of `COc1ccc(NC(=O)COc2ccc3c(c2)CCC3)cc1`, the outcome is reported as “inactive”.
For `O=C(OCC(=O)c1c[nH]c2ccccc12)c1ccc([N+](=O)[O-])s1`, the outcome was “inactive”.
With `O=C(CN1CCOCC1)N/N=C/c1ccc(-c2ccc(Br)cc2)o1` the outcome was “inactive”.
For `O=C(CCSc1nnc(-c2ccncc2)o1)Nc1cccc(Cl)c1`, the outcome was “inactive”.
For `CCc1ccc(OCCCC(=O)Nc2nccs2)cc1`, the outcome was “inactive”.
In the case of `COc1ccc(C(=O)C2CCCN(C(=O)c3ccc(CSC)o3)C2)cc1F` (configuration not stated), the outcome is reported as “inactive”.
For `CSc1ccc(C(=O)C2CCCN(Cc3cc4ccccc4[nH]3)C2)cc1` (configuration not stated), the outcome was “inactive”.
In the case of `O=C(CCS(=O)(=O)c1ccc(Cl)cc1)Oc1ccc2c(c1)OCO2`, the outcome is reported as “inactive”.
For `CC1=NN(C(=O)COc2ccccc2)C(O)(c2ccccc2)C1` (configuration not stated), the outcome was “inactive”.
For `CC(Cc1cccs1)NC(=O)c1cccc(Cl)c1` (configuration not stated), the outcome was “inactive”.
For `Cc1ccc(C(=O)Oc2cccc(-n3cnnn3)c2)cc1`, the outcome was “inactive”.
With `CCc1ccc(NC(=O)C(=O)NNC(=O)c2cccc(OC)c2)cc1` the outcome was “inactive”.
For `CCOC(=O)c1csc(-c2snnc2C)n1`, the outcome was “inactive”.
With `O=C(NNC1=C(C(=O)C(F)(F)F)CCC1)c1ccccc1Cl` the outcome was “inactive”.
With `N#CC1=C(N)Oc2n[nH]c(-c3cccnc3)c2C1c1ccc([N+](=O)[O-])o1` (configuration not stated) the outcome was “inactive”.
In the case of `Cc1c(-c2ccc(Br)cc2)nc2ccccn12`, the outcome is reported as “inactive”.
In the case of `Cc1ccc(-c2nc3ccccn3c2Nc2ccccc2)o1`, the outcome is reported as “inactive”.
With `CCOC(=O)c1c(C)nc2cc(C)ccn12` the outcome was “inactive”.
For `Cc1ccc(-c2nnc(NC3CCCC3)s2)cc1`, the outcome was “inactive”.
For `FC(F)(F)c1ccc(-c2nnc(-c3cccnc3)o2)cc1`, the outcome was “inactive”.
With `CCOC(=O)c1ccc(N=CC2=C(O)CC(C)(C)CC2=O)cc1` the outcome was “inactive”.
For `O=C(c1nnc(-c2ccc(Cl)cc2)o1)C1CCCC1`, the outcome was “inactive”.
With `COc1ccc(CNC(=O)COC(=O)C2CC3C=CC2C3)cc1` (configuration not stated) the outcome was “inactive”.
In the case of `CSc1ccc(COC(=O)CCS(=O)(=O)c2ccc(C)cc2)cc1`, the outcome is reported as “inactive”.
For `Cc1cc(OCCCn2ccnc2)ccc1C(C)C`, the outcome was “inactive”.
For `C=C1Cn2c(nnc2-c2ccc(Cl)cc2)S1`, the outcome was “inactive”.
With `Cc1cccc(OC(=O)c2ccc3nccnc3c2)c1` the outcome was “inactive”.
In the case of `CCOC(=O)CN(C#N)c1nc(N(C)C)nc(N(C)C)n1`, the outcome is reported as “inactive”.
With `Cc1cc(OCCCCn2ccnc2)cc(C)c1Cl` the outcome was “inactive”.
For `O=C(COC(=O)c1ccccc1Br)Nc1ccccc1F`, the outcome was “inactive”.
With `Cc1cccc(Cn2ccc(NC(=O)c3ccc4c(c3)OCO4)n2)c1` the outcome was “inactive”.
For `O=C(NCc1ccc2c(c1)OCO2)c1ccc(Cl)s1`, the outcome was “inactive”.
In the case of `CCc1ccc(NC(=O)COc2ccc3c(c2)OCO3)cc1`, the outcome is reported as “inactive”.
For `CCOC(=O)c1csc(COc2ccc(OC)cc2)n1`, the outcome was “inactive”.
With `CC1(c2nnc(Cc3ccccc3)o2)CC(c2ccccc2[N+](=O)[O-])=NO1` (configuration not stated) the outcome was “inactive”.
For `Cc1ccc(CNC(=O)c2cnccn2)cc1`, the outcome was “inactive”.
In the case of `Cc1ccc(C(=O)Nc2nccs2)cc1`, the outcome is reported as “inactive”.
With `CN1C(=O)CC(N2CCC(c3nc4ccccc4s3)CC2)C1=O` (configuration not stated) the outcome was “inactive”.
With `O=C(CNC(=O)c1ccccc1F)OCc1csc(-c2ccccc2)n1` the outcome was “inactive”.
For `O=C(CCSc1ccc(Cl)cc1)NC1CCCC1`, the outcome was “inactive”.
In the case of `FC(F)c1nnc2ccc(Cl)nn12`, the outcome is reported as “inactive”.
With `Cc1ncsc1CCOC(=O)c1ccc([N+](=O)[O-])cc1` the outcome was “inactive”.
For `CN(C)S(=O)(=O)c1ccc(C(=O)Oc2ccccc2)cc1`, the outcome was “inactive”.
With `CCOC(=O)c1c(-c2ccc(C)o2)csc1NC(=O)CN1CCCCC1` the outcome was “inactive”.
With `O=C(OCC(=O)C12CC3CC(CC(C3)C1)C2)c1ccccn1` the outcome was “inactive”.
With `O=C(N/N=C/c1ccc[nH]1)c1cccnc1` the outcome was “inactive”.
In the case of `O=C(COc1ccc(Cl)cc1)NNC(=O)c1ccccn1`, the outcome is reported as “inactive”.
In the case of `O=C(Nc1ncccc1O)c1ccc(Oc2ccccc2)cc1`, the outcome is reported as “inactive”.
For `COc1ccc(OCC(=O)NNC(=O)c2ccccn2)cc1`, the outcome was “inactive”.
With `O=C(NNC(=O)C12CC3CC(CC(C3)C1)C2)c1cnccn1` the outcome was “inactive”.
In the case of `COc1ccc(C(=O)N/N=C/c2cccc3cccnc23)cc1`, the outcome is reported as “inactive”.
In the case of `O=C(NC(=S)NNC(=O)[C@H]1C[C@@H]1c1ccccc1)c1cccc(F)c1`, the outcome is reported as “inactive”.
For `COc1cccc2[nH]c3c(Cl)ncnc3c12`, the outcome was “inactive”.
For `CC1CCCN(CCSc2ccc(Cl)cc2)C1` (configuration not stated), the outcome was “inactive”.
In the case of `O=C(COc1ccc2ccccc2c1)Nc1ccncc1`, the outcome is reported as “inactive”.
With `O=C1C=CC(=O)N1N(c1ccccc1)c1ccccc1` the outcome was “inactive”.
For `O=C(c1cccc2cccc(O)c12)N1CCCCC1`, the outcome was “inactive”.
In the case of `Cn1c(SCc2c(F)cccc2Cl)nc2c(c1=O)SCC2`, the outcome is reported as “inactive”.
With `Cc1cccc(NC(=O)CCSc2nnc(Cc3ccccc3)o2)c1` the outcome was “inactive”.
In the case of `O=C(COC(=O)CCC(=O)c1ccc(F)cc1)Nc1ccc(F)cc1F`, the outcome is reported as “inactive”.
With `CC(/C=C/c1ccco1)=N/NC(=O)c1ccc(C)nc1` the outcome was “inactive”.
In the case of `COc1ccc(OCC(=O)N/N=C2\CCc3ccccc32)cc1`, the outcome is reported as “inactive”.
With `CCOc1ccccc1NC(=O)COn1nnc2ccc(Cl)cc21` the outcome was “inactive”.
In the case of `COc1ccc(CN=C(C#N)C2=C(O)c3ccccc3C2=O)cc1`, the outcome is reported as “inactive”.
In the case of `COc1cccc(NC(=O)c2ccc(C(=O)c3ccccc3)o2)c1`, the outcome is reported as “inactive”.
With `COc1cccc(NC(=O)c2cnc(SC)nc2)c1` the outcome was “inactive”.
In the case of `C(#CCN1CCOCC1)COCc1ccccc1`, the outcome is reported as “inactive”.
With `O=c1cc(C(F)(F)F)[nH]c2c(C(F)(F)F)cccc12` the outcome was “inactive”.
For `O=C(Nc1ncc2c(n1)-c1ccccc1OC2)c1ccc(F)cc1`, the outcome was “inactive”.
For `O=C(Nc1nnc(C2=COCCO2)o1)c1ccc(F)cc1`, the outcome was “inactive”.
For `CCOC(=O)CNCCC(=O)c1ccc(Br)cc1`, the outcome was “inactive”.
With `COc1ccc(S(=O)(=O)NCc2ccc3c(c2)cc(C)n3C)cc1` the outcome was “inactive”.
In the case of `NC(N)=Nc1nc(-c2ccccc2)c2ccccc2n1`, the outcome is reported as “inactive”.
For `COC(=O)COc1ccc(-c2nn(C)c(=O)c3ccccc23)cc1`, the outcome was “inactive”.
For `COC(=O)[C@H](CC(C)C)NC(=O)NCCC1=CCCCC1`, the outcome was “inactive”.
With `O=C(NCc1cccs1)c1cc(-c2ccc(O)cc2)on1` the outcome was “inactive”.
In the case of `CC1CCN(CCOCCSc2ccc(Cl)cc2)CC1`, the outcome is reported as “inactive”.
In the case of `O=C(CCSc1ccccn1)c1ccccc1`, the outcome is reported as “inactive”.
In the case of `CCOc1ccc(-c2ccc(SCC)nn2)cc1`, the outcome is reported as “inactive”.
For `Nc1c(C(=O)NC2CCCCC2)nsc1C(=O)OCC(=O)NC1CCCCC1`, the outcome was “inactive”.
For `CCC(C)c1ccc(OCCn2ccnc2)cc1` (configuration not stated), the outcome was “inactive”.
With `O=C(N/N=C/C(Br)=C/c1ccccc1)c1ccncc1` the outcome was “inactive”.
In the case of `O=C(N/N=C/C(Br)=C/c1ccccc1)c1cnccn1`, the outcome is reported as “inactive”.
